# Assay results from PubChem BioAssay (NCATS).
# Records with an inconclusive call do not appear. A call without a number means that no potency is given here. The source made the active and inactive calls. Calls come from the whole dose curve; as a rule, active = well fitted curve in the direction sought with a large enough effect; inconclusive = small, poorly fitted or top-dose-only effect, or another doubt; inactive = no such curve, though single readings can be large; an effect the other way counts as inactive or inconclusive.
# Biological target: Arylsulfatase A (Homo sapiens) (UniProt P15289)
# Test: qHTS screen for enhancers of Arylsulfatase A (ASA1): LOPAC Validation Assay (AID 720538)
# Conditions: ASA enzyme activity, LOPAC qHTS enhancer assay; series mostly up to 57.5 µM
# Method in brief: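 MLD patient fibroblasts (SV40, ASA-I179S), 1536-well; adhere 6 hrs; cpd 48h, 37 degree C, 5% CO2; pNCS 0.5mM final in lysis buffer, 14h RT; stop 1N NaOH final; fluor. Ex525/Em598.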
# Potency is the fitted concentration of half-maximal effect.
# Chain of Arylsulfatase A (Homo sapiens) (P15289 whole entry, looked up): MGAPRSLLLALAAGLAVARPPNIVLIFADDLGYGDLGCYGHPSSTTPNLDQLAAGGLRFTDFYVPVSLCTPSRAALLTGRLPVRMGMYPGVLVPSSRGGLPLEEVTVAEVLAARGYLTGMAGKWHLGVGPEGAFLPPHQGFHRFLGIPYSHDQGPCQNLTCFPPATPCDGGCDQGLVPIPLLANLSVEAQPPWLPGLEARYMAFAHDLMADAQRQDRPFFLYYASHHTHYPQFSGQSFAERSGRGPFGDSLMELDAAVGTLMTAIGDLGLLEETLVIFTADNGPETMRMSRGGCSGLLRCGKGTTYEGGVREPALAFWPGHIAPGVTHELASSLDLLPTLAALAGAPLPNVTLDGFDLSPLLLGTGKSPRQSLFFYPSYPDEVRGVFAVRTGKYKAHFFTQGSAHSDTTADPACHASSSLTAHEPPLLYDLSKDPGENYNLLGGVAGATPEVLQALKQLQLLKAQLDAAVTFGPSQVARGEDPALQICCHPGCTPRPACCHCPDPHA
row,SMILES,Potency
1,N[C@@H](CC(=O)O)C(=O)O,inactive
2,N=c1ccn2c(n1)O[C@H]1[C@H](O)[C@@H](CO)O[C@H]12,inactive
3,CCCCCCCCCCCCCCCC(=O)OC(CC(=O)O)C[N+](C)(C)C (stereo not given),inactive
4,NC(=O)C1=CN(C2OC(COP(=O)(O)OP(=O)(O)OC[C@H]3O[C@@H](n4cnc5c(N)ncnc54)[C@H](OP(=O)(O)O)[C@@H]3O)C(O)C2O)C=CC1 (stereo not given in full),inactive
5,N#C/C(=C\c1c[nH]c2ccccc12)C(=O)c1ccc(O)c(O)c1,inactive
6,Cc1ccc(S(=O)(=O)/C=C/C#N)cc1,inactive
7,CCCC1(C)C(C#N)(C#N)C1(C#N)C#N,inactive
8,Cn1c(=O)c2[nH]c(-c3ccccc3)nc2n(C)c1=O,inactive
9,O=C(c1cc(O)c(O)c([N+](=O)[O-])c1)c1ccccc1F,19 µM (active)
10,CN(C)c1nc(N)c(C(=O)N=C(N)N)nc1Cl,inactive
11,O=C(O)CC1CCCc2ccccc2C1O (stereo not given),inactive
12,C[C@@H](CN1CCC(Cc2ccccc2)CC1)[C@@H](O)c1ccc(O)cc1,inactive
13,Ic1ccc(N2CCN(Cc3c[nH]c4ncccc34)CC2)cc1,inactive
14,COc1ccccc1N1CCN(CCCCNS(=O)(=O)c2cccc3c(N(C)C)cccc23)CC1,inactive
15,CC(=O)SCC[N+](C)(C)C,inactive
16,CN(C)C(N)=NCCC[C@H](N)C(=O)O,inactive
17,CCCCCCCCCCCCCCCC(=O)NCC(COP(=O)([O-])OCC[N+](C)(C)C)OCC (stereo not given),inactive
18,CO/S(=N\S(=O)(=O)c1ccc(Cl)cc1)c1ccc([N+](=O)[O-])cc1 (stereo not given),inactive

row,SMILES,Potency
1,CC(C)NC[C@@H](O)c1ccc(O)c(O)c1,inactive
2,Cn1ncc(S(=O)(=O)Cc2ccccc2)c(Br)c1=O,inactive
3,CNC(=O)[C@H]1O[C@@H](n2cnc3c(NCc4ccc(N)cc4)ncnc32)[C@H](O)[C@@H]1O,inactive
4,CN1C2CCC1CC(OC(=O)C(O)c1ccccc1)C2 (stereo not given),inactive
5,CCC1C(=O)OCC1Cc1cncn1C (stereo not given),inactive
6,O=C1O/C(=C/Br)CCC1c1cccc2ccccc12 (stereo not given),inactive
7,Nc1nc(Cl)nc2c1ncn2[C@@H]1O[C@H](COP(=O)(O)OP(=O)(O)OP(=O)(O)O)[C@@H](O)[C@H]1O,inactive
8,CCCCCCCCc1ccc(-c2ccc(C(=O)O)cc2)cc1,inactive
9,CSc1nc(N)c2ncn([C@@H]3O[C@H](COP(=O)(O)OP(=O)(O)OP(=O)(O)O)[C@@H](O)[C@H]3O)c2n1,inactive
10,Cc1cc(NC2CCCCC2)nc(-n2nc(C)cc2C)n1,inactive
11,C[N+](C)(CCCCCC[N+](C)(C)CCCN1C(=O)c2cccc3cccc(c23)C1=O)CCCN1C(=O)c2cccc3cccc(c23)C1=O,inactive
12,CC(N)C(=O)OC(C)(C)Cc1ccc(Cl)cc1 (stereo not given),inactive
13,Cn1cc(C2=C(c3ccc(Cl)cc3Cl)C(=O)NC2=O)c2ccccc21,inactive
14,O=C(c1ccc(Cl)cc1)N1CCN(c2ccc([N+](=O)[O-])c3ncccc23)CC1,inactive
15,O=C(O)c1cc([N+](=O)[O-])ccc1NCCCc1ccccc1,inactive
16,Cc1cc(NC(=O)Nc2ccc3c(ccn3C)c2)sn1,inactive
17,CN1CCc2ccccc2Cc2[nH]c3ccccc3c2CC1,inactive

# Tested on: not listed separately
# Test: qHTS for compounds that reverse cellular toxicity of Amyloid beta (A-beta) peptide in yeast: LOPAC Validation Assay (AID 720559)
# Conditions: yeast expressing A-beta; Potency: rescue of growth toxicity; series mostly up to 46.1 µM
# Method in brief: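 Medium dispensed, compounds pinned, A-beta yeast suspension added; plates held at 30 C for 48 hr; absorbance measured at 600 nm to gauge growth; values scaled between DMSO and FeCl3/clioquinol (equimolar) controls.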
row,SMILES,Potency
1,N[C@@H](CC(=O)O)C(=O)O,inactive
2,N=c1ccn2c(n1)O[C@H]1[C@H](O)[C@@H](CO)O[C@H]12,inactive
3,CCCCCCCCCCCCCCCC(=O)OC(CC(=O)O)C[N+](C)(C)C (stereo not given),inactive
4,NC(=O)C1=CN(C2OC(COP(=O)(O)OP(=O)(O)OC[C@H]3O[C@@H](n4cnc5c(N)ncnc54)[C@H](OP(=O)(O)O)[C@@H]3O)C(O)C2O)C=CC1 (stereo not given in full),inactive
5,N#C/C(=C\c1c[nH]c2ccccc12)C(=O)c1ccc(O)c(O)c1,inactive
6,Cc1ccc(S(=O)(=O)/C=C/C#N)cc1,inactive
7,CCCC1(C)C(C#N)(C#N)C1(C#N)C#N,inactive
8,Cn1c(=O)c2[nH]c(-c3ccccc3)nc2n(C)c1=O,inactive
9,O=C(c1cc(O)c(O)c([N+](=O)[O-])c1)c1ccccc1F,inactive
10,CN(C)c1nc(N)c(C(=O)N=C(N)N)nc1Cl,inactive
11,O=C(O)CC1CCCc2ccccc2C1O (stereo not given),inactive
12,C[C@@H](CN1CCC(Cc2ccccc2)CC1)[C@@H](O)c1ccc(O)cc1,inactive
13,Ic1ccc(N2CCN(Cc3c[nH]c4ncccc34)CC2)cc1,inactive
14,COc1ccccc1N1CCN(CCCCNS(=O)(=O)c2cccc3c(N(C)C)cccc23)CC1,inactive
15,CC(=O)SCC[N+](C)(C)C,inactive
16,CN(C)C(N)=NCCC[C@H](N)C(=O)O,inactive
17,CCCCCCCCCCCCCCCC(=O)NCC(COP(=O)([O-])OCC[N+](C)(C)C)OCC (stereo not given),inactive
18,CO/S(=N\S(=O)(=O)c1ccc(Cl)cc1)c1ccc([N+](=O)[O-])cc1 (stereo not given),inactive

row,SMILES,Potency
1,CC(C)NC[C@@H](O)c1ccc(O)c(O)c1,inactive
2,Cn1ncc(S(=O)(=O)Cc2ccccc2)c(Br)c1=O,inactive
3,CNC(=O)[C@H]1O[C@@H](n2cnc3c(NCc4ccc(N)cc4)ncnc32)[C@H](O)[C@@H]1O,inactive
4,CN1C2CCC1CC(OC(=O)C(O)c1ccccc1)C2 (stereo not given),inactive
5,CCC1C(=O)OCC1Cc1cncn1C (stereo not given),inactive
6,O=C1O/C(=C/Br)CCC1c1cccc2ccccc12 (stereo not given),inactive
7,Nc1nc(Cl)nc2c1ncn2[C@@H]1O[C@H](COP(=O)(O)OP(=O)(O)OP(=O)(O)O)[C@@H](O)[C@H]1O,18.4 µM (active)
8,CCCCCCCCc1ccc(-c2ccc(C(=O)O)cc2)cc1,inactive
9,CSc1nc(N)c2ncn([C@@H]3O[C@H](COP(=O)(O)OP(=O)(O)OP(=O)(O)O)[C@@H](O)[C@H]3O)c2n1,inactive
10,Cc1cc(NC2CCCCC2)nc(-n2nc(C)cc2C)n1,inactive
11,C[N+](C)(CCCCCC[N+](C)(C)CCCN1C(=O)c2cccc3cccc(c23)C1=O)CCCN1C(=O)c2cccc3cccc(c23)C1=O,inactive
12,CC(N)C(=O)OC(C)(C)Cc1ccc(Cl)cc1 (stereo not given),inactive
13,Cn1cc(C2=C(c3ccc(Cl)cc3Cl)C(=O)NC2=O)c2ccccc21,inactive
14,O=C(c1ccc(Cl)cc1)N1CCN(c2ccc([N+](=O)[O-])c3ncccc23)CC1,inactive
15,O=C(O)c1cc([N+](=O)[O-])ccc1NCCCc1ccccc1,inactive
16,Cc1cc(NC(=O)Nc2ccc3c(ccn3C)c2)sn1,inactive
17,CN1CCc2ccccc2Cc2[nH]c3ccccc3c2CC1,inactive
